High-throughput results from PubChem.
Sampled rows, rich in hits. Any-hit rate of the full collection: about 15%.
HCMV inh = qHTS Assay for inhibitors of the human cytomegalovirus (HCMV). HFF cells, HCMV-luciferase reporter, 72 h; hits give low values. activity change, negative = inhibition, % at 57.5 µM. actives 4.5% (n = 410,000); in the data active = activity change below about -60%; inconclusive = no clear call, values can overlap the other calls; inactive = above about -39%; note: % is set by controls: 0 for no effect and ±100 for the full control effect
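Compounds were evaluated in HFFs infected with an HCMV luciferase reporter virus (MOI 1 PFU/cell). Luciferase in lysates collected 72 h post infection served as the replication measure.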
SARS PLpro yeast = qHTS of Yeast-based Assay for SARS-CoV PLP; S. cerevisiae expressing SARS-CoV PLpro, growth rescue; Potency, µM (top dose mostly 32.9 µM), without a hit: at the top dose activity, positive = growth rescue, actives largely listed as activators; actives 0.19% (n = 330,000); AID 485353, 2010; calls by dose curve; note: potency is the fitted concentration of half-maximal effect; 0% is about no effect; nearly all actives have a fitted effect of over 55% in size
HCV inhibitor = qHTS Assay for Inhibitors of Hepatitis C Virus (HCV). Huh7.5.1 HCVcc-Cre infection, luciferase reporter, 44 h. Potency, µM (titrated, usually from 41.8 µM), for inactives: top-dose activity change, negative = inhibition, most hits filed as inhibitors. actives 3.4% (n = 340,000). AID 651820, 2012; note: potency is the fitted concentration of half-maximal effect; % is set by controls: 0 for no effect and ±100 for the full control effect
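Antiviral activity was scored by luciferase reporter output from cells infected with HCVcc-Cre (~0.5 moi) in presence of compound, 44 h infection period, cells seeded 1,000/well 4 h prior.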
Sm TGR block = qHTS Assay for the Inhibitors of Schistosoma Mansoni Peroxiredoxins | purified TGR, DTNB reduction, TNB absorbance 405 nm | Potency, µM (titrated, usually from 114 µM), inactives show at the top dose activity change, negative = inhibition, usual class: inhibitors | actives 3% (n = 360,000) | Schistosoma mansoni thioredoxin glutathione reductase (TGR), Q962Y6 | AID 485364, 2010; note: potency is the fitted concentration of half-maximal effect; % is set by controls: 0 for no effect and ±100 for the full control effect; nearly all actives have a fitted effect of over 60% in size
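TGR 20 nM + NADPH 100 uM (dispensed conc.), cpd preinc 15 min RT; start with NADPH (500 uM addition) then DTNB (15 mM addition). Kinetic TNB absorbance, 405 nm filter. Four-parameter Hill fit across titration.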
Pf growth 96h = Primary qHTS for delayed death inhibitors of the malarial parasite plastid, 96 hour incubation | P. falciparum luciferase reporter growth, 96 h | Potency, µM (doses to about 28.7 µM), for inactives: at the highest dose activity change, negative = inhibition, usual class: inhibitors | actives 6.9% (n = 320,000) | AID 504834, 2011; note: potency is the fitted concentration of half-maximal effect; % is set by controls: 0 for no effect and ±100 for the full control effect
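Two parasite generations (96 h, 37 C, 5% CO2) of compound exposure in infected erythrocytes (0.05% parasitemia, 2% hematocrit). Luciferase-reporter P. falciparum; decreased luminescence indicates inhibited growth, aimed at apicoplast-acting delayed death.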
Pf growth 48h = Primary qHTS for delayed death inhibitors of the malarial parasite plastid, 48 hour incubation. actives 5.9% (n = 310,000). P. falciparum luciferase growth in erythrocytes, 48 h. Potency, µM (titrated, usually from 28.7 µM), inactives show at the highest dose activity change, negative = inhibition, hits mostly inhibitors; note: potency is the fitted concentration of half-maximal effect; % is set by controls: 0 for no effect and ±100 for the full control effect
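First compound was added to culture medium, then infected red cells at 0.1% parasitemia and 2% hematocrit (final). After incubation at 37 C under 5% CO2, luciferase detection reagent was dispensed and light output recorded.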
* hit, by the source's call; ? = inconclusive; . = not tested or not shown. Unless noted, calls come from the whole dose curve; as a rule, active = well fitted curve in the direction sought with a large enough effect; inconclusive = small, poorly fitted or top-dose-only effect, or another doubt; inactive = no such curve, though single readings can be large; an effect the other way counts as inactive or inconclusive.

SMILES | HCMV inh | SARS PLpro yeast | HCV inhibitor | Sm TGR block | Pf growth 96h | Pf growth 48h
Cc1cccc(Cn2c(-c3cccc(Br)c3)nc3ccccc32)c1 | -5 | . | . | 1% | . | .
Cc1ccc2nc(C)cc(C(=O)OCC(=O)Nc3cccnc3Cl)c2c1 | -76* | -3% | 1% | 1% | 2% | ?
Cc1ccc(NS(=O)(=O)c2ccc(C(=O)N3CCCCCC3)cc2)cc1 | -36 | 3% | ? | -18% | ? | 10µM*
CCOc1ccc(C(=O)NCC(=O)NNC(=O)CN(C)S(=O)(=O)c2ccc(Cl)cc2)cc1OCC | -11 | . | 24% | . | . | .
O=C(CC1CCCC1)Nc1ccc(Cl)c(S(=O)(=O)N2CCOCC2)c1 | ? | 0% | 11µM* | . | . | .
CNc1nc(NCCOc2ccccc2Cl)c2sccc2n1 | -8 | . | . | . | . | .
CC(=NNC(=S)Nc1ccc(C)cc1)c1ccccn1 | -94* | . | ? | . | . | .
O=C(Nc1ccc2nc(-c3ccco3)[nH]c2c1)c1ccco1 | -15 | -13% | -17% | -35% | . | .
Cc1nn(Cc2ccc(Cl)c(Cl)c2)c(C)c1NC(=O)c1cc(-c2ccco2)on1 | ? | -10% | ? | 45µM* | 58% | ?
O=C(Nc1nc2ccccc2n1CCOc1ccc(Cl)cc1)c1ccco1 | ? | -5% | ? | 3% | ? | .
Cn1ncc([N+](=O)[O-])c1C(=O)Nc1cccc2ccccc12 | -63* | -1% | -23% | 1% | 2.3µM* | 16%
Cc1cc(-c2ccc(C)c(S(=O)(=O)NCCN3CCC(C)CC3)c2)on1 | -32 | -1% | ? | 8% | ? | ?
O=C(NCCCN1CCOCC1)C(=O)NCc1ccc(Cl)cc1 | -11 | -1% | -4% | . | 33% | -2%
Cn1c(-c2cccnc2)cc2c(Nc3cccc(C(F)(F)F)c3)nccc21 | -22 | . | . | . | . | .
O=C(COC(=O)c1c2c(nc3ccccc13)CCCCC2)c1ccc(Cl)s1 | 9 | -55% | 10µM* | -9% | ? | -26%
Cc1cc(C)n2nc(SCC(=O)N3CCN(c4ccc(F)cc4)CC3)nc2n1 | -2 | 8% | 8% | 4% | 6.6µM* | ?
c1ccc(C2=Nc3ccccc3OC2)cc1 | -5 | -31% | -4% | 50µM* | ? | .
Cc1cc(C)c2nc3nc(C)c(C)cc3c(N)c2c1 | -99* | -1% | -30% | . | ? | 4.1µM*
COc1ccc(Br)cc1CNC(=O)C1CCCCN1S(=O)(=O)c1ccc(F)cc1 (configuration not stated) | -23 | . | . | 6% | . | .
CCOC(=O)N1CCc2c(sc3c2c(=O)n(CCc2ccccc2)c(=O)n3Cc2ccc(F)cc2)C1 | -5 | . | . | -4% | . | .
Cc1ccc(C)c(S(=O)(=O)Nc2ccc(O)c3ccccc23)c1 | -22 | 7% | -20% | 22µM* | ? | ?
CC(=O)c1ccc(O)c(CC=C(C)C)c1 | -2 | 2% | 6% | -18% | -5% | -28%
COc1ccc(CCNC(=O)c2cc3c(=O)n4ccccc4nc3n(CCN3CCOCC3)c2=N)cc1 | -21 | 17% | ? | -5% | ? | ?
CCCSc1nc(N)nc2c1ncn2C1OC(CO)C(O)C1O (configuration not stated) | -70* | . | 4% | . | . | .
CCCCn1c(N)c(N(CCOC)C(=O)C2CCN(S(=O)(=O)c3ccc(C)cc3)CC2)c(=O)[nH]c1=O | -20 | -7% | ? | -17% | -11% | 9%
Cc1ccc(Cl)cc1N1CCN(C(=O)CN(C2CCCCC2)S(C)(=O)=O)CC1 | -24 | -34% | ? | 9% | 10µM* | ?
